These results are taken from PubChem BioAssay (NCI).

This is part of a sample that, as a whole, favours compounds with a hit. Of some 83,000 tested, about 20% had one in any assay.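 96-well plates, one dose, 48 hours. Percent growth reported; active if below 10.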 Values without a mark were called inactive. The source made the active and inactive calls.

Among the test systems are DU-145 prostate; K-562 leukemia; MALME-3M melanoma; MDA-MB-231 breast; RXF 393 renal; SF-268 CNS; SF-295 CNS; SF-539 CNS; UACC-257 melanoma; M14 melanoma; HCT-15 colon; HT29 colon; SNB-19 CNS; U251 CNS; PC-3 prostate; SK-MEL-5 melanoma; UACC-62 melanoma; SK-MEL-28 melanoma; LOX IMVI melanoma; SNB-75 CNS.
Holding throughout (assay): NCI-60 one-dose screen, 48 h (100 = growth as untreated, 0 = no growth, -100 = all killed)
Settings in all cases: 10 µM unless noted

For the compound `CC(C)NCC(O)COc1ccc(CCOCC2CC2)cc1` (centres undefined), the growth in the assay with DU-145 prostate is 111%; in the assay with K-562 leukemia, 97.6%; with MALME-3M melanoma it was 103%; with MDA-MB-231 breast it was 99.6%; in the assay with RXF 393 renal, 97.1%; in the assay with SF-268 CNS it was 108%. Also, the growth in the assay on SF-295 CNS was 108%; with SF-539 CNS, 107%; in the assay on UACC-257 melanoma it was 108%; with M14 melanoma, 96.6%; in the assay on HCT-15 colon, 107%; with HT29 colon it was 97.9%. Moreover, the growth with SNB-19 CNS is 106%; in the assay on U251 CNS, 99.4%; in the assay with PC-3 prostate, 80%; in the assay with SK-MEL-5 melanoma it was 95%; in the assay with UACC-62 melanoma, 110%; with SK-MEL-28 melanoma it was 118%.

`CC1CCCCN1S(=O)(=O)c1ccc(CN=C=S)cc1` (centres undefined): the growth in the assay on DU-145 prostate was 63.8%; with K-562 leukemia it was 9.18% (active); in the assay on MALME-3M melanoma it was 87.1%; with MDA-MB-231 breast it was 51.1%; with RXF 393 renal, 51.9%; in the assay with SF-268 CNS, 91.1%. Also, the growth was 99.6% in the assay on SF-295 CNS; 78.3% in the assay on SF-539 CNS; 79.9% with UACC-257 melanoma; 42% in the assay with M14 melanoma; 19.2% in the assay on HCT-15 colon; 50.5% in the assay with HT29 colon. Besides, the growth with SNB-19 CNS was 77.9%; in the assay on U251 CNS, 68.8%; in the assay on PC-3 prostate, 74.4%; in the assay with SK-MEL-5 melanoma, 91.5%; in the assay on UACC-62 melanoma it was 84.5%; in the assay on LOX IMVI melanoma it was 3.54% (active). The growth in the assay on SK-MEL-28 melanoma is 88.5%.

As for `COc1cc(C(=O)/C=C/c2c(-c3cccs3)nc3sccn23)cc(OC)c1OC`, the growth is 3.28% (active) in the assay on DU-145 prostate; 15.4% in the assay on K-562 leukemia; 34.8% in the assay on MALME-3M melanoma; 7.07% (active) in the assay on MDA-MB-231 breast; -20.7% (active) in the assay on RXF 393 renal; 17.7% in the assay with SF-268 CNS. Besides, the growth in the assay with SF-295 CNS was -35.8% (active); in the assay with SF-539 CNS, -27.6% (active); in the assay with UACC-257 melanoma, 5.19% (active); in the assay with M14 melanoma it was 7.73% (active); in the assay on HCT-15 colon, -36.7% (active); in the assay with HT29 colon, -13.8% (active). For the same compound, the growth in the assay on SNB-19 CNS is 14.4%; in the assay with U251 CNS, 0.929% (active); in the assay on PC-3 prostate it was 7.06% (active); with SK-MEL-5 melanoma, -37.9% (active); in the assay with UACC-62 melanoma, -56.4% (active); in the assay with LOX IMVI melanoma, -68.5% (active). For the same compound, the growth in the assay on SK-MEL-28 melanoma was 16.5%.

Take `O=C(CCc1nnc2sc(-c3ccccc3)nn12)c1nc2ccccc2[nH]1`: the growth with DU-145 prostate was 106%; with K-562 leukemia it was 5.84% (active); with MALME-3M melanoma, 93.7%; in the assay on MDA-MB-231 breast it was 97.2%; with RXF 393 renal, 107%; with SF-268 CNS, 116%. Also, the growth in the assay on SF-295 CNS was 77.1%; with SF-539 CNS it was 78.9%; in the assay on UACC-257 melanoma it was 100%; with M14 melanoma it was 96.3%; in the assay with HCT-15 colon it was 98.5%; in the assay on HT29 colon, 62.1%. For the same compound, the growth was 104% with SNB-19 CNS; 88.7% with U251 CNS; 85.7% with PC-3 prostate; 92.4% in the assay on SK-MEL-5 melanoma; 102% in the assay with UACC-62 melanoma; 88.3% in the assay on LOX IMVI melanoma. Besides, in the assay on SK-MEL-28 melanoma, the growth was 103%.

For `COc1cc(/C=C/C(=O)C2=C(/C=C/c3ccc(O)c(OC)c3)NC(=O)NC2c2ccc(O)c(OC)c2)ccc1O` (centres undefined), the growth in the assay on DU-145 prostate was 111%; with K-562 leukemia, 87%; in the assay with MALME-3M melanoma it was 117%; in the assay with MDA-MB-231 breast, 67.7%; in the assay with RXF 393 renal, 97.1%; in the assay with SF-268 CNS, 93.5%. For the same compound, the growth in the assay on SF-295 CNS is 93.1%; in the assay on SF-539 CNS it was 87%; with UACC-257 melanoma it was 85.6%; with M14 melanoma, 94%; in the assay on HCT-15 colon, 97.4%; in the assay with SNB-75 CNS it was 65.8%. For the same compound, the growth is 96.5% with SNB-19 CNS; 86.3% in the assay with U251 CNS; 76.7% with PC-3 prostate; 94.2% in the assay with UACC-62 melanoma; 98.7% with LOX IMVI melanoma; 103% with SK-MEL-28 melanoma.

With `CCCCC(CCCC)(S(=O)(=O)CC)S(=O)(=O)CC`, the growth was 107% in the assay with DU-145 prostate; 101% in the assay with K-562 leukemia; 99.8% in the assay on MALME-3M melanoma; 119% in the assay on MDA-MB-231 breast; 98.9% in the assay on RXF 393 renal; 109% in the assay with SF-268 CNS. For the same compound, the growth in the assay with SF-295 CNS was 100%; in the assay with SF-539 CNS it was 101%; in the assay on UACC-257 melanoma it was 101%; with M14 melanoma it was 101%; in the assay with HCT-15 colon, 97.7%; in the assay with HT29 colon, 105%. The growth in the assay on SNB-19 CNS was 105%; in the assay on PC-3 prostate, 91.6%; in the assay on SK-MEL-5 melanoma, 98%; in the assay on UACC-62 melanoma, 106%; in the assay with LOX IMVI melanoma, 102%; in the assay with SK-MEL-28 melanoma, 115%.

Consider `Cc1cccc2c(=O)c3c(sc12)c(NCCNCCO)nc1ccccc13`, for which the growth in the assay on DU-145 prostate was 27.3%; with K-562 leukemia, -65.7% (active); with MALME-3M melanoma, -42.2% (active); with MDA-MB-231 breast, -15.3% (active); in the assay on RXF 393 renal, 38.1%; with SF-268 CNS, 56.6%. For the same compound, the growth in the assay with SF-295 CNS is 65%; with SF-539 CNS it was 50.6%; in the assay with UACC-257 melanoma, 77.8%; in the assay with M14 melanoma, -56.4% (active); in the assay on HCT-15 colon, 0.304% (active); in the assay with HT29 colon it was -55.4% (active). Further, the growth is 49.6% in the assay with SNB-19 CNS; 13.4% with U251 CNS; 38.7% in the assay on PC-3 prostate; 39.5% in the assay with SK-MEL-5 melanoma; 26% in the assay on UACC-62 melanoma; -89.8% (active) with LOX IMVI melanoma. For the same compound, in the assay on SK-MEL-28 melanoma, the growth is -67.4% (active).

As to `CCCCc1ccc(NC(=O)C(F)(F)F)cc1`, the growth in the assay on DU-145 prostate is 100%; in the assay with K-562 leukemia it was 85.8%; in the assay on MALME-3M melanoma, 140%; in the assay with MDA-MB-231 breast, 99.8%; in the assay with RXF 393 renal it was 93.4%; with SF-268 CNS it was 83.9%. Further, the growth with SF-295 CNS was 105%; with SF-539 CNS it was 100%; with UACC-257 melanoma, 110%; with M14 melanoma it was 105%; in the assay on HCT-15 colon, 105%; in the assay with SNB-75 CNS it was 102%. The growth with SNB-19 CNS is 106%; with U251 CNS, 97.4%; in the assay on PC-3 prostate, 101%; in the assay with SK-MEL-5 melanoma, 106%; in the assay on UACC-62 melanoma, 99.9%; with LOX IMVI melanoma it was 95.5%. The growth in the assay on SK-MEL-28 melanoma was 112%.
